The values that follow come from PubChem BioAssay.

Usually viability stands for a read-out of living cells in per cent, often relative to untreated cells. Broadly, the inhibition is the drop in the measured response relative to a control, in per cent.

Results filed as inconclusive are left out. Activity calls are given as the source filed them.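 Rule for the calls, unless noted: active = viability at or below 10% of carrier control in both of two separate runs; inconclusive = viability at or below 10% in only one of the two runs; inactive = the rest.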

Test [1] is described as follows: Her2 expression decrease, cell viability multiplex – SKBR3 breast tumor cells, AlphaScreen, ATP viability, primary screen (AID 461;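 active = Her2 level under about 52% in both replicate screens, with viability over 70% of control, limit read from the data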;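 for Her2 level: lower value means less Her2 protein in the cells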;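 for viability: percent of carrier control wells set as 100% viability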). As to conditions: SKBR3 Her2 protein level, 18-24 h, measured here: SKBR3 viability, ATP luminescence, at 10 µM. On the technique in general: Alpha assays give light when donor and acceptor beads are brought close together.
In test [2] the target is Receptor tyrosine-protein kinase erbB-2 (Homo sapiens) (UniProt P04626). The test is described as above. As to conditions: 18-24 h, at 10 µM, stronger effect = lower value.
A short description of test [3]: reduced viability of SK-BR-3 breast cancer cells – cell-based, 24 h, human, pilot screen (AID 572).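 Note: compound exposure lasted between 18 and 24 h rather than exactly 24 h; 100% = carrier-treated control wells.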 Conditions: SK-BR-3 viability, CellTiter-Glo luminescence, at 10 µM, stronger effect = lower value.
Test [4] can be described thus: HUVEC growth inhibition – cell-based, human, primary screen (AID 575;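 active = viability at or below 30% in both replicate assays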;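 note: 100% = median of untreated cell wells with 0.1% DMSO on each plate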). As to conditions: HUVEC proliferation, CellTiter-Glo luminescence, 72 h; at 10 µM; stronger effect = lower value. Background: Cellular ATP, detected with luciferase, serves as a proxy for viable cell number.
A short description of test [5]: H69AR cell proliferation blockers – human, duplicate replicates, primary screen (AID 580;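 active = viability at or under a set limit in both replicates, limit being median viability minus 3 SD, cut at about 48% in these data, passing the limit was not always enough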;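 note: 100% = mean luminescence of untreated wells and 0% = no signal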). Conditions: H69AR lung tumor cells viability, ATP luminescence, 72 h; at 10 µM; stronger effect = lower value.
The nature of test [6]: MRP1 drug-resistance reversers in H69AR cells – cell-based, doxorubicin co-treatment, pilot screen (AID 601;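 active = viability loss from added drug above about 55%, and viability with drug at most 40%, in both replicates, limit read from the data, passing the limit was not always enough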). Conditions: CellTiter-Glo, 72 h, at 10 µM; for differential viability (reversal): stronger effect = higher value.
A short description of test [7]: yeast transport mutant growth inhibition pilot in 384-well plates, post-Golgi transport modulator project (AID 636; in the data active = inhibition above about 31%). Conditions: absorbance 615 nm, about 18 h, stronger effect = higher value.
Test [8] can be described thus: growth suppression of yeast trafficking mutant, preliminary HTS, modulators of trafficking downstream of Golgi apparatus project, 1536-format plate, OD 615 nm (AID 637; in the data active = inhibition above about 30%). Conditions: yeast transport mutant growth, absorbance 615 nm, 18 h; stronger effect = higher value.
The nature of test [9]: S. cerevisiae growth inhibition in permissive medium (OD615), pilot counter-assay for S. cerevisiae lifespan shortening project, permissive growth control (AID 705;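 active = growth inhibition above 25% in both replicates, a cutoff set 3 SD above the mean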). As to conditions: OD615, 24 h, at 10 µM, stronger effect = higher value.
Test [10] in a line: S. cerevisiae growth inhibition in restrictive medium, OD615, pilot screen, restrictive growth control, yeast lifespan reduction project (AID 706;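 active = growth inhibition above a set limit, 3 SD over mean compound inhibition, in both replicates, cut at about 43% in these data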;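 note: modified DeaD lifespan yeast strain shifted to restrictive glucose medium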). As to conditions: OD615, 48 h, at 10 µM, stronger effect = higher value.
A short description of test [11]: doxorubicin toxicity protection in MRP-1 cells – H69AR cells, CellTiter-Glo, duplicate, MRP-1 activator project, pilot screen (AID 807;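 active = viability increase at or above a cutoff of the median across tested compounds plus 3 SD, cut at about 8.5% in these data, passing the limit was not always enough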;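 note: compound pretreatment 18-22 h then 72 h combined with doxorubicin; 0% = doxorubicin alone and 100% = vehicle without doxorubicin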). Conditions: H69AR viability with doxorubicin, CellTiter-Glo luminescence; at 10 µM; stronger effect = higher value.
The nature of test [12]: viability of PTEN-null HCT116 cells – cell-based, HCT116 clonal line, CellTiter-Glo, pilot screen (AID 824;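 active = viability at or below 27.92% in each of two runs, the all-compound median minus 4 SD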;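 note: 0% = 20 µM Hyamine control and 100% = vehicle cell control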). Conditions: HCT116 PTEN-deleted viability, 60 h, at 10 µM, stronger effect = lower value.
A short description of test [13]: RAM pathway blockade in budding yeast – dse1pr::URA3 reporter, 5-FOA selection, pilot screen (AID 869;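 active = inhibition over a set limit, the all-compound mean plus 3 SD, in both replicate runs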;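 note: 0% = DMSO wells with no growth and 100% = 10 µM 1-NA-PP1 with full growth; RAM network block rescues cells from 5-FOA so hits raise OD615 growth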). Conditions: S. cerevisiae dse1pr::URA3 5-FOA growth, OD615, 2 d; at 10 µM; stronger effect = higher value; strain carries analog-sensitive mutant Cbk1 kinase.
The nature of test [14]: RAM signaling pathway blockade in yeast – S. cerevisiae, Pdr1DBD-CYC8 efflux-inhibited sensitized strain, primary screen (AID 1298;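 active = RAM network inhibition above 8.4% in each of two replicates, 3 SD over the compound average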;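 note: 0% = DMSO untreated cells without growth and 100% = 10 µM 1-NA-PP1 full growth; higher means more yeast growth rescued from 5-FOA killing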). Conditions: S. cerevisiae cbk1-as DSE1-URA3 strain, 5-FOA growth OD615, 2 d; at 50 µM; stronger effect = higher value.
Test [15] is described as follows: viability of HCT116 without oncogenic beta-catenin – human colon tumor cells, pilot screen (AID 823;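 active = cell viability at or below a set limit in both duplicate runs, the limit being the all-compound median minus 4 SD, cut at about 23% in these data, passing the limit was not always enough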;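 note: 0% = wells killed by 20 µM Hyamine and 100% = untreated DMSO cell wells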). As to conditions: HCT116 beta-catenin knockout viability, CellTiter-Glo, 60 h; at 10 µM; stronger effect = lower value.
Where [16] appears, read: H69AR cells + 2 uM doxorubicin, measured here: viability with 2 uM doxorubicin, stronger effect = lower value.
[17] abbreviates: H69AR cells, compound alone cytotoxicity.

Chain of Receptor tyrosine-protein kinase erbB-2 (Homo sapiens) (P04626 whole entry, looked up): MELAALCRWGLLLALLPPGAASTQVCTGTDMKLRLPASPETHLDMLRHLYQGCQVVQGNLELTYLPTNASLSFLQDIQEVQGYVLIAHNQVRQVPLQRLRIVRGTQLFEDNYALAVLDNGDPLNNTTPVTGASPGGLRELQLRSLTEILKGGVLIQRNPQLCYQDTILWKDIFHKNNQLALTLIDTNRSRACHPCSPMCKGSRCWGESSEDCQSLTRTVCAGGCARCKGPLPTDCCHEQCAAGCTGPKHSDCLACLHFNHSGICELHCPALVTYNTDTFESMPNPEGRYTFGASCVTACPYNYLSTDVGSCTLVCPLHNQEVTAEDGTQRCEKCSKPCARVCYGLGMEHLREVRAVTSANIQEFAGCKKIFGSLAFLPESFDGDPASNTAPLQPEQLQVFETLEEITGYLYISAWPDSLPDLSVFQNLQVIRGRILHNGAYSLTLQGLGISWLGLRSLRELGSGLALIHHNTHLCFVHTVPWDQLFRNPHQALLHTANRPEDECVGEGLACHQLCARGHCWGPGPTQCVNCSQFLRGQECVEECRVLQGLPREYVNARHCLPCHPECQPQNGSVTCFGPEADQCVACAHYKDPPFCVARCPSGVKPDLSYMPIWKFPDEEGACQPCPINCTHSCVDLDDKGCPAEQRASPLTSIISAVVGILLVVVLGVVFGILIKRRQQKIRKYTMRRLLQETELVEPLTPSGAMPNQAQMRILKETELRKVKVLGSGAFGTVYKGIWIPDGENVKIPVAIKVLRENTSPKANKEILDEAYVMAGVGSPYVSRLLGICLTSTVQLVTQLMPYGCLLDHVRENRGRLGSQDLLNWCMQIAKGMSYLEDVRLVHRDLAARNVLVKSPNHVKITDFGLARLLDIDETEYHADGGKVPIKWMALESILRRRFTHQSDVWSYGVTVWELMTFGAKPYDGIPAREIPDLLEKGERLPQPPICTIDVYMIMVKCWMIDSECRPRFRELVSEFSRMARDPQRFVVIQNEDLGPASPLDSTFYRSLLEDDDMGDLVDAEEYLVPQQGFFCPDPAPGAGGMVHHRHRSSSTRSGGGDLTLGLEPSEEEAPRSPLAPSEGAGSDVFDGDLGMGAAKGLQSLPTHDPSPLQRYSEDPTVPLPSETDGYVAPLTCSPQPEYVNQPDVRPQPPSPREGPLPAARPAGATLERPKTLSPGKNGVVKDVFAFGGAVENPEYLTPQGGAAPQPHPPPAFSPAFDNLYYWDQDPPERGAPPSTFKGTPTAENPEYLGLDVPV

With `CC(O)CN1C(=O)C(CC(=O)Nc2ccc(Cl)cc2)SC1=Nc1ccccc1` (stereo not given), the viability in test [1] is 97%; in test [3] it was 97% (inactive); in [4], 57% (inactive); in [5], 66.4% (inactive); in [6] (setting [16]) it was 76.6%; in test [6] (setting [17]), 66.4%. Besides, the viability in test [12] is 59.2% (inactive). For the same compound, in [2], the Her2 level is 101% (inactive). The differential viability (reversal) in test [6] (H69AR cells + 2 uM doxorubicin) is -10.2% (inactive). The figures for the inhibition in test [7], in test [8] and in test [13] were -6.99% (inactive), -7.94% (inactive) and 2.45% (inactive), respectively. For the same compound, the values for the growth inhibition in [9] and in [10] were -9.07% (inactive) and -7.22% (inactive), respectively. In addition, the viability increase in test [11] was -3.6% (inactive). Also, in test [14], the RAM network inhibition is 6.03% (inactive).

In the case of `COc1cc2[nH]c(=O)n(CCCCCC(=O)N3CCN(c4ccccn4)CC3)c(=O)c2cc1OC`, the viability in test [1] was 104%; in [3] it was 104% (inactive); in test [4], 100% (inactive); in [5], 89.3% (inactive); in test [6] (setting [16]), 92.1%; in [6] (setting [17]), 89.3%. For the same compound, in test [15], the viability was 73.2% (inactive). Further, in test [2], the Her2 level was 92.5% (inactive). Further, in test [6] (H69AR cells + 2 uM doxorubicin), the differential viability (reversal) is -2.77% (inactive). Besides, the inhibition in test [7] is -5.95% (inactive); in test [8] it was -4.83% (inactive); in test [13], 1.7% (inactive). Also, the growth inhibition in test [9] was -9.93% (inactive); in [10] it was -5.11% (inactive). Moreover, the viability increase in [11] was -4.76% (inactive). In addition, the RAM network inhibition in [14] is 3.23% (inactive).

As to `CC(=O)c1cccc(NC(=O)CCNS(=O)(=O)c2cccc3nsnc23)c1`, the viability in [1] was 86%; in [3], 86% (inactive); in [4], 95.6% (inactive); in test [5], 106% (inactive); in [6] (setting [16]), 94.5%; in test [6] (setting [17]), 106%. Also, the viability in [12] was 93.5% (inactive). Besides, the Her2 level in test [2] was 78% (inactive). Moreover, in test [6] (H69AR cells + 2 uM doxorubicin), the differential viability (reversal) was 11.8% (inactive). Further, the figures for the inhibition in test [7], in test [8] and in [13] were -6.58% (inactive), 6.19% (inactive) and 1.73% (inactive), respectively. Besides, the growth inhibition in test [9] is -5.2% (inactive); in test [10], -11% (inactive). In [11], the viability increase is -2.11% (inactive). Also, the RAM network inhibition in [14] is 2% (inactive).

For the compound `Cc1ccc(C(C(=O)NC2CCCCC2)N2CCOCC2)cc1` (stereo not given), the viability in test [1] was 95%; in test [3], 95% (inactive); in test [4] it was 106% (inactive); in [5] it was 95.8% (inactive); in [6] (setting [16]), 91.7%; in [6] (setting [17]), 95.8%. For the same compound, the viability in [12] was 89.3% (inactive). Further, the Her2 level in [2] was 100% (inactive). For the same compound, the differential viability (reversal) in test [6] (H69AR cells + 2 uM doxorubicin) was 4.12% (inactive). The results for the inhibition in test [7], in test [8] and in [13] were -5.89% (inactive), -4.13% (inactive) and 1.07% (inactive), respectively. Moreover, the growth inhibition in test [9] is -9.79% (inactive); in test [10], -10.3% (inactive). Besides, the viability increase in [11] is -2% (inactive). Also, in test [14], the RAM network inhibition is 7.79% (inactive).

For the compound `CCOC(=O)c1cc2c(=O)n3ccccc3nc2n(CCCOC)c1=NC(=O)C(C)(C)C`, the viability in [1] is 91%; in test [3], 91% (inactive); in [4], 105% (inactive); in test [5] it was 83.7% (inactive); in [6] (setting [16]), 60.6%; in test [6] (setting [17]), 83.7%. Further, the viability in test [12] was 91.4% (inactive). In addition, the Her2 level in test [2] was 92% (inactive). Further, the differential viability (reversal) in test [6] (H69AR cells + 2 uM doxorubicin) is 23.1% (inactive). Besides, the inhibition was -7.4% (inactive) in [7], -3.17% (inactive) in test [8] and 2.98% (inactive) in test [13]. Further, the results for the growth inhibition in test [9] and in test [10] were -11% (inactive) and 7.96% (inactive), respectively. In test [11], the viability increase was -2.09% (inactive). Moreover, the RAM network inhibition in test [14] is 2.11% (inactive).

Take `Fc1ccc(-c2ccc(-c3nn4c(-c5ccco5)nnc4s3)o2)cc1`: the viability was 76% in test [1]; 76% (inactive) in test [3]; 77.8% (inactive) in test [4]; 79.7% (inactive) in [5]; 74.5% in test [6] (setting [16]); 79.7% in [6] (setting [17]). Besides, the viability in test [15] is 97.1% (inactive). The Her2 level in [2] was 63% (inactive). Also, the differential viability (reversal) in test [6] (H69AR cells + 2 uM doxorubicin) was 5.16% (inactive). The results for the inhibition in [7], in test [8] and in [13] were -4.32% (inactive), 4.92% (inactive) and 1.25% (inactive), respectively. The growth inhibition in test [9] is 2.35% (inactive); in test [10] it was 60.4% (active). The viability increase in test [11] was -3.88% (inactive). The RAM network inhibition in test [14] is 2.34% (inactive).

Turning to `CCCCOC(=O)c1[nH]c2c(c1C)C(=O)CC(c1cc(OC)c(OC)c(OC)c1)C2` (stereo not given), the viability in test [1] is 89%; in test [3] it was 89% (inactive); in [4], 77.4% (inactive); in test [5] it was 72.4% (inactive); in [6] (setting [16]) it was 71.5%; in test [6] (setting [17]), 72.4%. Further, in test [12], the viability was 56.6% (inactive). In addition, in test [2], the Her2 level is 74.5% (inactive). In test [6] (H69AR cells + 2 uM doxorubicin), the differential viability (reversal) is 0.9% (inactive). Also, the results for the inhibition in test [7], in test [8] and in test [13] were 0.38% (inactive), -3.33% (inactive) and 1.75% (inactive), respectively. In addition, the growth inhibition is -13% (inactive) in test [9] and -18.8% (inactive) in test [10]. For the same compound, in test [11], the viability increase was 1.17% (inactive). Also, the RAM network inhibition in test [14] was 3.15% (inactive).

On to `O=C1CCCC2=C1C(c1cccs1)n1nc(SCc3ccccc3F)nc1N2` (stereo not given), for which the viability is 85% in test [1]; 85% (inactive) in [3]; 65.5% (inactive) in [4]; 81.7% (inactive) in test [5]; 15.6% in [6] (setting [16]); 81.7% in [6] (setting [17]). For the same compound, in test [12], the viability was 68.4% (inactive). Moreover, in test [2], the Her2 level is 99.5% (inactive). In test [6] (H69AR cells + 2 uM doxorubicin), the differential viability (reversal) is 66.1% (active). Further, the inhibition in [7] was -0.27% (inactive); in test [8] it was 10.2% (inactive); in test [13], 1.23% (inactive). The growth inhibition in test [9] was -6.56% (inactive); in [10], -6.42% (inactive). The viability increase in test [11] is -5.19% (inactive). Moreover, the RAM network inhibition in [14] is 3.02% (inactive).

For the compound `COc1ccc(C(C(=O)NC2CCCCC2)N2CCC3(CC2)OCCO3)cc1` (stereo not given), the viability in test [1] was 86%; in test [3], 86% (inactive); in [4], 114% (inactive); in test [5], 100% (inactive); in test [6] (setting [16]) it was 93.5%; in test [6] (setting [17]), 100%. Further, in test [12], the viability is 88.8% (inactive). Besides, in test [2], the Her2 level is 98% (inactive). Further, the differential viability (reversal) in test [6] (H69AR cells + 2 uM doxorubicin) is 6.97% (inactive). Besides, the inhibition was -7.81% (inactive) in test [7], 5.71% (inactive) in test [8] and 2.62% (inactive) in test [13]. The results for the growth inhibition in [9] and in test [10] were -7.27% (inactive) and -6.88% (inactive), respectively. The viability increase in test [11] was -2.42% (inactive). In addition, in [14], the RAM network inhibition was 2.77% (inactive).

Turning to `CC(=O)NCC(=O)N(Cc1ccco1)C1(C(=O)NC2CCCCC2)CCCCC1`, the viability in [1] was 140%; in [3] it was 140% (inactive); in test [4], 103% (inactive); in test [5], 90.9% (inactive); in [6] (setting [16]) it was 88.3%; in test [6] (setting [17]) it was 90.9%. In addition, the viability in [12] was 90% (inactive). Further, the Her2 level in test [2] was 93% (inactive). For the same compound, the differential viability (reversal) in test [6] (H69AR cells + 2 uM doxorubicin) was 2.67% (inactive). Moreover, the figures for the inhibition in [7], in [8] and in test [13] were -9.59% (inactive), 2.7% (inactive) and 2.22% (inactive), respectively. The values for the growth inhibition in [9] and in test [10] were -7.64% (inactive) and 2.32% (inactive), respectively. In test [11], the viability increase was -5.15% (inactive). Besides, the RAM network inhibition in [14] is -0.72% (inactive).
